Measured values as given in PubChem BioAssay.
Unmarked numbers belong to inactive results. Calls of active or inactive are those of the source. Cut-off read from the data, not from the text of the source, unless noted: active = inhibition above about 42%; inactive = the rest.

Assays:
[1] = StAR promoter reporter inhibitors, counter-screen for LRH-1 inverse agonist project, cell-based, luminescence, high throughput (AID 651611; in the data active = inhibition above about 28%); settings: StAR promoter luciferase reporter counterscreen, at 3.6 µM, active compounds read high
[2] = target: Nuclear receptor subfamily 5 group A member 2 (Homo sapiens) (UniProt O00482); assay: LRH-1 (NR5A2) inverse agonists, retest, confirmation, cell-based, luminescence (AID 651613); settings: cell-based LRH-1 luciferase reporter, inverse agonism; at 3.6 µM; active compounds read high;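 note: HEK293T cells co-transfected with LRH-1 and StAR promoter luciferase reporter; 0% = vehicle wells and 100% = parental cells lacking receptor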
Chain of Nuclear receptor subfamily 5 group A member 2 (Homo sapiens) (O00482 whole entry, looked up): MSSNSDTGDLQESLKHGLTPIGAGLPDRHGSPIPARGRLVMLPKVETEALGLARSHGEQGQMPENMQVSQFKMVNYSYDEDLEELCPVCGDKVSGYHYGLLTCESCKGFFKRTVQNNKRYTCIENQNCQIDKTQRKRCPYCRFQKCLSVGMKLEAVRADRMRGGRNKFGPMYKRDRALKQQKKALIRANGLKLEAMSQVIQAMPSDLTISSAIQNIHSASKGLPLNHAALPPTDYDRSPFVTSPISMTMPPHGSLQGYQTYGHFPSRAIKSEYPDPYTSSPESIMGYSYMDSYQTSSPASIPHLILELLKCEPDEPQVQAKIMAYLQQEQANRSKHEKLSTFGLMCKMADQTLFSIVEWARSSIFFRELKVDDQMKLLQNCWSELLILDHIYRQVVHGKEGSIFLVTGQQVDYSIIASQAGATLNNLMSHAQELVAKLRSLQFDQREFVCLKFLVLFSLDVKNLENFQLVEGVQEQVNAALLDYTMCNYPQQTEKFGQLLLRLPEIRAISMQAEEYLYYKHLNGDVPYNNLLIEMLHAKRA

[3] = target: Steroidogenic factor 1 (Homo sapiens) (UniProt Q13285); assay: SF1 (NR5A1) inverse agonists, counter-screen for LRH-1 inverse agonist project, cell-based, luminescence, high throughput (AID 651614; in the data active = inhibition above about 44%;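 note: cells cotransfected with StAR promoter reporter and SF1 expression vector; 0% = vehicle on cells with receptor and 100% = vehicle on cells lacking receptor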); settings: cell-based SF1 luciferase reporter, at 3.6 µM, active compounds read high
Chain of Steroidogenic factor 1 (Homo sapiens) (Q13285 whole entry, looked up, the tested form may be a part): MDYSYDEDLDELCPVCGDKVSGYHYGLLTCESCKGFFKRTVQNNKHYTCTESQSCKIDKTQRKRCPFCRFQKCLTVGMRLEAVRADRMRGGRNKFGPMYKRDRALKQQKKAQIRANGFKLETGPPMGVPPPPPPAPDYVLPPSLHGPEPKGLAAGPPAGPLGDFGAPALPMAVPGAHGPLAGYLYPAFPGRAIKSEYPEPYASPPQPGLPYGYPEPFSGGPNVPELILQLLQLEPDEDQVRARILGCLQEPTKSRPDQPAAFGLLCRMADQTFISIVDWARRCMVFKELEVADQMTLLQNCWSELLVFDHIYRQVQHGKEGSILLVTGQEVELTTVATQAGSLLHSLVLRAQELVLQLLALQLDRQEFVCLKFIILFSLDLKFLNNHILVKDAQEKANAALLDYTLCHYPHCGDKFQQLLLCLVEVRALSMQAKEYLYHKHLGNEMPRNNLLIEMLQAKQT

[4] = VP16 transactivation reporter inhibitors, counter-screen for LRH-1 inverse agonist project, cell-based, luminescence, high throughput (AID 651615; in the data active = inhibition above about 33%); settings: Gal4-VP16 luciferase reporter cells, at 3.6 µM, active compounds read high

Compound | inhibition [1] | inhibition [2] | inhibition [3] | inhibition [4]
C=CCNc1nc2c(c(=O)n(C)c(=O)n2C)n1CCCCCC | 28.9% (active) | 73% (active) | 54.9% (active) | 47.2% (active)
CCc1c(O)nc(SCC(=O)Nc2ccccc2C)n(-c2ccc(C)cc2)c1=O | 14.4% | 56.4% (active) | 66% (active) | -1.84%
COc1ccc(CCC(=O)Nc2c(-c3ccc(N(C)C)cc3)[nH][nH]c2=O)cc1 | 4.07% | 27.3% | 37.5% | -2.18%
O=C(c1ccc([N+](=O)[O-])o1)N1CCN(c2nc3c(Cl)cccc3s2)CC1 | 10.8% | 64.6% (active) | 61.3% (active) | 3.24%
O=C(CN1C(=O)NC2(CCCC2)C1=O)NCCc1ccc(F)cc1 | 15.3% | 44.2% (active) | 40.8% | 5.08%
CC[C@H](CO)Nc1nc(Nc2cccc(Cl)c2)c2ncn(C(C)C)c2n1 | 26% | 49.3% (active) | 38.4% | 35.9% (active)
CN(C)c1cc[n+](Cc2c(Cl)cccc2Cl)cc1 | 7.95% | 73.2% (active) | 68.2% (active) | 45.7% (active)
COC(=O)C1(C)Nc2ccccc2C(=O)N1c1ccccc1C (centres undefined) | 2.27% | 16% | 0.53% | 7.07%
COc1ccc(C2=Nn3c(nnc3-c3ccccc3OC)SC2)cc1OC | 52.6% (active) | 58.7% (active) | 64% (active) | 11.1%
O=[N+]([O-])c1cnccc1Nc1ccccc1 | 7.45% | 62% (active) | 58.9% (active) | 1.98%
CCNC(=S)N1CCN(c2nc(CC)nc3sc4c(c23)CCCC4)CC1 | 1.42% | 48.3% (active) | 37.6% | 5.39%
COc1cc2c(=O)[nH]c3cc([N+](=O)[O-])ccc3c2cc1[N+](=O)[O-] | -3.92% | 64.6% (active) | 56.6% (active) | -22.2%
Nc1nc2ccc(Cl)cc2cc1C(=O)NCc1ccc(Oc2ccccc2)cc1 | 14.7% | 54.2% (active) | 51.1% (active) | 45.7% (active)
Cn1ncc(Cl)c1C(=O)NCc1ccc2c(c1)OCO2 | -2.54% | 45.4% (active) | 50.1% (active) | 15.7%
CCOc1ccc(S(=O)(=O)Nc2cc(OC)ccc2OC)cc1 | 35.8% (active) | 54.4% (active) | 49.1% (active) | 22.6%
CC(C)n1c(SCC(=O)Nc2ccc(N3CCOCC3)cc2)nnc1-c1ccco1 | 4.53% | 55.5% (active) | 45.7% (active) | -2.66%
CNc1c2cccc(C)c2nc2c(C(=O)NCCN(C)C)cccc12 | 80.3% (active) | 109% (active) | 98% (active) | 74.7% (active)
COc1ccc(S(=O)(=O)N2CCN(CC(=O)Nc3ccc(C)c(F)c3)CC2)cc1 | 17.5% | 58.6% (active) | 51.9% (active) | -4.75%
Cc1cccnc1NC(=O)c1ccc([N+](=O)[O-])o1 | 12.3% | 52.7% (active) | 57.8% (active) | 1.88%
COc1ccc(OC)c(NS(=O)(=O)c2ccc(SC)cc2)c1 | 37.9% (active) | 55% (active) | 54.2% (active) | 14.8%
Cc1cc(OCC(=O)NCc2cccnc2)c2c(C)c(C)c(=O)oc2c1 | 9.8% | 61.8% (active) | 50.5% (active) | -8.94%
CC(C(=O)N1CCCc2c1c(=O)oc1ccc(O)cc21)N1CCc2ccccc2C1 (centres undefined) | 3.35% | 48.5% (active) | 32.4% | -3.51%
Cc1no[n+]([O-])c1COc1ccc(/C=C2\NC(=S)NC2=O)cc1 | -5.62% | 48.3% (active) | 45.9% (active) | -19.4%
Cc1ccc(C(=O)N/N=C\c2ccc([N+](=O)[O-])o2)cn1 | 24.3% | 59% (active) | 57% (active) | 0.83%
COc1ccccc1NC(=O)CN1CCN(CC(=O)Nc2ccc3c(c2)OCO3)CC1 | 7.22% | 54.4% (active) | 50.7% (active) | 0.21%
CCCCNC(=O)COC(=O)c1c2c(nc3ccccc13)/C(=C/c1cccs1)CC2 | 11.2% | 58% (active) | 26.4% | 37.3% (active)
